Screens deposited in PubChem by National Center for Advancing Translational Sciences (NCATS).
GoLoco inh red: qHTS Assay for Inhibitors of RGS12 GoLoco Motif Activity (Red Fluorophore). Guanine nucleotide-binding protein G(i) subunit alpha-1 (Homo sapiens), P63096. Gai1:RGS12 GoLoco peptide FP, rhodamine, 10 min. 0.44% of 230,000 active. Potency, µM (series often up to 61.6 µM), inactives show top-dose activity, negative = inhibition, most hits filed as inhibitors; active means well fitted inhibition curve with a large enough effect, not every such curve was filed as active; inactive means no such curve, though single readings can be large or run the other way; further: potency means the concentration at half of the fitted maximal effect; on the % scale 0 is the no-effect control and ±100 the full control effect; nearly all actives have a fitted effect of over 30% in size
HTT cytoprotect: qHTS Multiplex Assay to Identify Dual Action Probes in a Cell Model of Huntington: Cytoprotection (ATP) | 0.14% of 230,000 active | PC12 HTT-Q103 induced, cytoprotection, ATP luminescence, 40 h | Potency, µM (top dose mostly 56.4 µM), for inactives: cytoprotection (ATP increase), usual class: activators; further: potency means the concentration at half of the fitted maximal effect; % of control where 0% means no effect; nearly all actives have a fitted effect of over 45% in size
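Stable PC12 Q103-GFP cells in serum-supplemented, phenol red-free DMEM; induction by tebufenozide at 100 nM final; compound dose series; cell viability quantified luminescently from ATP.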
ALDH1A1 block: qHTS Assay for Inhibitors of Aldehyde Dehydrogenase 1 (ALDH1A1). Aldehyde dehydrogenase 1A1 (Homo sapiens), P00352. Purified ALDH1A1, NADH fluorescence, propionaldehyde substrate. AID 1030, 2008. Potency, µM (titrated, usually from 75.3 µM), without a hit: top-dose activity, negative = inhibition, usual class: inhibitors. 7.3% of 220,000 active; active means well fitted inhibition curve with a large enough effect, not every such curve was filed as active; inconclusive means small, poorly fitted or top-dose-only effect, or another doubt; inactive means no such curve, though single readings can be large or run the other way;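 further: potency means the concentration at half of the fitted maximal effect; plate controls were no enzyme wells and a reference inhibitor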
Target sequence (P00352 whole entry, looked up): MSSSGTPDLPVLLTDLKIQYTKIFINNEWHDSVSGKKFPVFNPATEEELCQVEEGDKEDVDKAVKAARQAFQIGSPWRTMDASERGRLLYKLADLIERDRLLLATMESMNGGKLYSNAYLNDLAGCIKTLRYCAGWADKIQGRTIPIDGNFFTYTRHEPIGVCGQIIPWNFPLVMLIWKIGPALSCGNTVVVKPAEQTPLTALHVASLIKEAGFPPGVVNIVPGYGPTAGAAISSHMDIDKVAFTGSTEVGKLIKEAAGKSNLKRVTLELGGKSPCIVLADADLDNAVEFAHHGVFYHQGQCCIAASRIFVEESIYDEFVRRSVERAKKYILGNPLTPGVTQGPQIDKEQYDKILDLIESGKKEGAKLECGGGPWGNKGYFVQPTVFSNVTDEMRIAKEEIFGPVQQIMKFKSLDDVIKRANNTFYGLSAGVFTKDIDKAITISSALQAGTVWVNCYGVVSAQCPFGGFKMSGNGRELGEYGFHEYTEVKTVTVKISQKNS
HTT aggregate: qHTS Multiplex Assay to Identify Dual Action Probes in a Cell Model of Huntington: Aggregate Formation (GFP); PC12 HttQ103-GFP aggregates, Acumen cytometry, 40 h; Potency, µM (top dose mostly 46.1 µM), for the others: at the highest dose activity change, negative = inhibition, most hits filed as inhibitors; 1.1% of 220,000 active; AID 1688, 2009; further: potency means the concentration at half of the fitted maximal effect; on the % scale 0 is the no-effect control and ±100 the full control effect; nearly all actives have a fitted effect of over 60% in size
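Aggregate formation scored by laser-scanning cytometer (488 excitation, 500–530 emission) in lysed PC12 cells expressing Q103-GFP after 100 nM tebufenozide induction; library tested in dose series, with ATPLite reagent added in the multiplex.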
PNC assembly inh: High Content Assay for Compounds that inhibit the Assembly of the Perinucleolar Compartment. PC3M PTB-GFP, PNC prevalence imaging, 16 h; stronger effect = lower value. activity change (PNC), negative = inhibition, % at 10 µM. 3.1% of 140,000 active. AID 2417, 2010;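 active means readout at or below -70, meaning at least 70% loss of cells showing the perinucleolar compartment, a nuclear body marking cancer cells; inconclusive means readout between -30 and a set limit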;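 further: plate controls were DMSO wells for no effect and camptothecin positive control wells for full effect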
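PC3M cells stably expressing PTB-GFP, 750–1000 cells/well, treated 16 h at 37 °C with compound (23 nl of library stock), in duplicate. After paraformaldehyde fixation and Hoechst stain, imaged at 20x; PNC prevalence scored by image analysis.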
HPGD inh: qHTS Assay for Inhibitors of HPGD (15-Hydroxyprostaglandin Dehydrogenase); 15-hydroxyprostaglandin dehydrogenase [NAD(+)] (Homo sapiens), P15428; purified HPGD, NADH fluorescence kinetic, PGE2 substrate; Potency, µM, without a hit: at the top dose activity change, negative = inhibition, most hits filed as inhibitors; 4.3% of 150,000 active; AID 894, 2007; active means well fitted inhibition curve with a large enough effect, not every such curve was filed as active; inconclusive means small, poorly fitted or top-dose-only effect, or another doubt; inactive means no such curve, though single readings can be large or run the other way; further: potency means the concentration at half of the fitted maximal effect; on the % scale 0 is the no-effect control and ±100 the full control effect
Target sequence (P15428 whole entry, looked up): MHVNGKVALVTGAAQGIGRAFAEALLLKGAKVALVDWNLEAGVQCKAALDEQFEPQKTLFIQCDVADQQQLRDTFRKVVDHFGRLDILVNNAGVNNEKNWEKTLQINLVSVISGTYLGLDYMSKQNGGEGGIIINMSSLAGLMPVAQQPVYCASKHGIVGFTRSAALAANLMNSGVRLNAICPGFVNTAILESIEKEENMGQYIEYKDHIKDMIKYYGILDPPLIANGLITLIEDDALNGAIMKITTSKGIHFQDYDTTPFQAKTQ
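NADH formation kinetics: reaction with 30 uM PGE2 and 1 mM NAD+ (final), 20 nM enzyme, Tris-HCl pH 8 with Tween 20, after 15 min compound preincubation at room temperature. Fluorescence change, last versus first of five reads.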
Numbers without * were called inactive; [ ] = another dose, or the depositor's remark. Sampled rows, rich in hits. Any-hit rate of the full collection: about 11%. Unless noted, the call rests on the fitted dose curve; in most records, active means well fitted curve in the direction sought with a large enough effect; inconclusive means small, poorly fitted or top-dose-only effect, or another doubt; inactive means no such curve, though single readings can be large; an effect the other way counts as inactive or inconclusive.

Results for CCC(=O)NC(=S)Nc1ccccc1C(=O)NC1CCCCC1 ?
GoLoco inh red: 6%; ALDH1A1 block: -7%; HTT aggregate: -11%; PNC assembly inh: 27; HPGD inh: -3%

What do the screens show for `CC(C)c1ccc2nc(N)sc2c1`?
GoLoco inh red: -1%; HTT cytoprotect: -115%; ALDH1A1 block: 7%; HTT aggregate: -1%

Results for COc1ccc(/C=C(\C#N)C(=O)OCC(=O)NC(=O)NCCC(C)C)cc1 ?
GoLoco inh red: 6%; HTT cytoprotect: 10%[10 µM]; ALDH1A1 block: inconclusive; HTT aggregate: 20%

Results for O[C@H]1[C@H]2c3cc4c(cc3CN3CCC(=C[C@@H]1O)[C@H]23)OCO4 ?
GoLoco inh red: -3%; HTT cytoprotect: -106%; ALDH1A1 block: -2%

How did CCc1ccc(CCC(=O)Nc2ncc(Cc3ccccc3Cl)s2)o1 do in these assays?
GoLoco inh red: 1%; HTT cytoprotect: -72%[10 µM]; ALDH1A1 block: inconclusive; HTT aggregate: -1%; PNC assembly inh: -91*; HPGD inh: -26%

Results for CCCn1c2ccccc2c2nnc(SCC(=O)OCC)nc21 ?
GoLoco inh red: -18%; HTT cytoprotect: -1%; ALDH1A1 block: inconclusive; HTT aggregate: -19%; PNC assembly inh: 24; HPGD inh: -29%

What do the screens show for `CCOC(=O)CS(=O)(=O)c1nc(-c2ccc(F)cc2)cc(C(F)(F)F)n1`?
GoLoco inh red: -5%; HTT cytoprotect: -5%[10 µM]; ALDH1A1 block: inconclusive; HTT aggregate: inconclusive; PNC assembly inh: 25; HPGD inh: inconclusive

What do the screens show for `CCOC(=O)CN1C(=O)C(O)(CC(=O)c2ccco2)c2ccccc21` (configuration not stated)?
GoLoco inh red: 5%; HTT cytoprotect: 0%; ALDH1A1 block: 0.16µM*; HTT aggregate: 7%; PNC assembly inh: inconclusive; HPGD inh: -9%

How did O=S(=O)(c1ccc2ccccc2c1)N1CCN(S(=O)(=O)c2ccc3ccccc3c2)CC1 do in these assays?
GoLoco inh red: 8%[14.2 µM]; HTT cytoprotect: 0%[10 µM]; ALDH1A1 block: 3%[13.5 µM]; HPGD inh: 0%

Results for CSc1ccccc1C(=O)Nc1nccs1 ?
GoLoco inh red: 10%; HTT cytoprotect: 16%; ALDH1A1 block: inconclusive; HTT aggregate: 23%[9.22 µM]; PNC assembly inh: -25; HPGD inh: 16µM*

Results for Cc1cc[n+](-c2[nH]c(=O)sc2/C=N/NC([S-])=Nc2ccccc2)cc1 ?
GoLoco inh red: 9%; HTT cytoprotect: 23%[10 µM]; ALDH1A1 block: 25µM*; HTT aggregate: 1%; PNC assembly inh: -20; HPGD inh: -29%

What do the screens show for `Cc1ccnc2nc(C(=O)Nc3ccc4c(c3)OCO4)nn12`?
GoLoco inh red: 3%; HTT cytoprotect: -47%; ALDH1A1 block: 4%; HTT aggregate: 4%; PNC assembly inh: 27; HPGD inh: -3%

Results for CCOC(=O)CNC(=O)CN1CCCN(S(=O)(=O)c2ccc(Br)s2)CC1 ?
GoLoco inh red: -3%; HTT cytoprotect: -14%; ALDH1A1 block: inconclusive; HTT aggregate: -2%; PNC assembly inh: 10; HPGD inh: -7%

Results for NC(=O)c1ccc(NC(=O)CCC(=O)N2CCN(S(=O)(=O)c3ccc(Cl)cc3)CC2)cc1 ?
GoLoco inh red: 3%; HTT cytoprotect: -2%[10 µM]; HTT aggregate: 14%[9.22 µM]

How did Cc1ccc(-c2nc(N3CCOCC3)sc2C(=O)N2CCOCC2)cc1 do in these assays?
GoLoco inh red: -7%; ALDH1A1 block: 20µM*; HTT aggregate: -5%; PNC assembly inh: 0; HPGD inh: -7%

How did CC(c1ccccc1C(O)(c1ccccc1)c1ccccc1)N(C)C (configuration not stated) do in these assays?
GoLoco inh red: -5%; HTT cytoprotect: -5%[10 µM]; ALDH1A1 block: 9%; HTT aggregate: -8%; PNC assembly inh: 82; HPGD inh: -9%

How did Cc1nc(NCC2CCCO2)c2nnn(Cc3ccccc3)c2n1 (configuration not stated) do in these assays?
GoLoco inh red: -15%; HTT cytoprotect: -18%; ALDH1A1 block: 22µM*; HTT aggregate: -18%; PNC assembly inh: 15; HPGD inh: -27%

What do the screens show for `CCOC(=O)c1sc(=S)n(-c2ccc(OC)cc2)c1N`?
GoLoco inh red: 5%; HTT cytoprotect: -4%[10 µM]; HTT aggregate: -7%[9.22 µM]

What do the screens show for `O=C(Cc1ccc(Br)cc1)c1ccc(O)cc1O`?
GoLoco inh red: 8%; HTT cytoprotect: 1%; ALDH1A1 block: 2%; HTT aggregate: -7%; PNC assembly inh: -18

How did Cc1ccc(S(=O)(=O)c2nc(-c3ccccc3)oc2NCc2cccnc2)cc1 do in these assays?
GoLoco inh red: -3%; HTT cytoprotect: -11%; ALDH1A1 block: 28µM*; HTT aggregate: -14%; PNC assembly inh: 15; HPGD inh: -19%

Results for CCOc1cc(N2CCOCC2)c(OCC)cc1NC(=O)CC12CC3CC(CC(C3)C1)C2 ?
GoLoco inh red: -18%; HTT cytoprotect: 6%; ALDH1A1 block: 4.5µM*; HTT aggregate: -1%; PNC assembly inh: inconclusive; HPGD inh: -16%

What do the screens show for `CCn1nnnc1SCC(=O)Nc1nc2ccc(OC)cc2s1`?
GoLoco inh red: -3%; HTT cytoprotect: 4%[10 µM]; ALDH1A1 block: -9%; HTT aggregate: 13%; PNC assembly inh: -100*; HPGD inh: -15%

How did CCN(CC)CCNc1nc(-c2ccc(OC)cc2)c(-c2ccc(OC)cc2)s1 do in these assays?
GoLoco inh red: 9%; HTT cytoprotect: -9%[10 µM]; ALDH1A1 block: -13%; HTT aggregate: -6%[9.22 µM]

Results for COc1ccc(NC(=O)N2CC[C@@]3(CCCNC3)C2)cc1 ?
GoLoco inh red: -14%; HTT cytoprotect: 0%; ALDH1A1 block: 14µM*; HPGD inh: -4%

How did Cc1ccc(C)c(NC(=O)c2sc(Cl)nc2C)c1 do in these assays?
GoLoco inh red: 11%; HTT cytoprotect: 21%[10 µM]; ALDH1A1 block: -9%; HTT aggregate: 19%; PNC assembly inh: 12; HPGD inh: -13%

How did CC(C)c1ccc(C2CC(=O)N3CN(C)CSC3=C2C#N)cc1 (configuration not stated) do in these assays?
GoLoco inh red: -23%; HTT cytoprotect: 11%; ALDH1A1 block: 3.5µM*; HTT aggregate: -10%; PNC assembly inh: -1; HPGD inh: 14µM*
